Laboratory results: PubChem BioAssay AID1985 (Southern Research Specialized Biocontainment Screening …, 2009)
Hit rate of the full screen: of about 2,300 compounds, about 1,000 (43%) were called active. The rule behind the calls is not given here. The set was probably picked from earlier hits. The list shows a part of the results. Measured potencies and affinities stand elsewhere.

Assay: modified counter assay using GFP fluorescence, PhoP regulon inhibitor project, dose response (AID 1985)
Settings: S. Typhi, 4 h; series mostly up to 150 µM

SMILES	outcome
CCOC(=O)COn1c(=O)c(-c2cccs2)[n+]([O-])c2ccccc21	inactive
O=C(O)C1CCCCC1C(=O)NCCc1ccncc1 (stereo not given)	inactive
C#CCOCCOCCOCCNc1nc(N2CCN(C(=O)CCCCCCCCCCNC(=O)[C@@H](CCSC)n3cc(CCO)nn3)CC2)nc(N2CCN(C(=O)CCCCCCCCCCNC(=O)[C@H]([C@@H](C)CC)n3cc(CCCCN=C(N)N)nn3)CC2)n1	inactive
Cn1c(=O)c2c(nc(Br)n2CCSc2nc3ccccc3o2)n(C)c1=O	inactive
CC(=O)c1cccc(CN2CCN(C3CCCC3)C(CCO)C2)c1 (stereo not given)	inactive
Cc1ccc(S(=O)(=O)NC(C)(C)CSc2nnc(N)s2)cc1	inactive
CCc1ccccc1NC(=S)N(Cc1cccc(C)c1)c1cccnc1	inactive
CC1(C)CC(N2CCN(C(c3ccccc3)c3ccccc3)CC2)=CC(=[N+]2CCCCC2)C1	inactive
CN1CCN(C(=O)c2cc(-c3cccc(Cl)c3)on2)CC1	inactive
CCn1c(-c2cccc(Br)c2)n[nH]c1=S	inactive
CC(=O)c1sc2nc(=O)c(C)nn2c1C	inactive
Cc1ccc(C(=O)N2C(=S)C(c3ccc(F)cc3)=NC23CCN(C)CC3)cc1	inactive
COc1ccc(N=Cc2c(O)n(CC3CCCO3)c(=O)[nH]c2=O)cc1 (stereo not given)	inactive
CC(=O)c1c(C)nc(-c2cccc([N+](=O)[O-])c2)n1O	inactive
COc1cc(C)nc(N2CCCC(C(=O)NCC(C)C)C2)n1 (stereo not given)	inactive
CCOC(=O)C1CCCN(C/C(O)=C(\C#N)c2nc(-c3ccccc3)cs2)C1 (stereo not given)	inactive
O=C(O)c1csc(-c2ccc(Cl)cc2)n1	inactive
O=C(C[n+]1cc(-c2ccc(Cl)cc2)n2c1CCC2)N1c2ccccc2Sc2ccccc21	inactive
Cc1ccc(-c2csc(NC(=O)C[n+]3cc(-c4ccccc4)n4c3CCC4)n2)cc1	inactive
CC(=O)N(CCC1(c2ccc(C)cc2)CCOC(C(C)C)C1)Cc1ccco1 (stereo not given)	inactive
Cc1cccc(/C(N)=N/OC(=O)N2CCOCC2)c1	inactive
CCOC(=O)C1CCN(Cc2nc(-c3ccc(OC)c(OC)c3)no2)CC1	inactive

SMILES	outcome
CC(=O)c1ccc(NC(=O)CN2CCCCCC2)cc1	inactive
O=C(Cn1[nH]c(=O)c2ccccc2c1=O)Nc1ccc(-c2nnc3n2CCCCC3)cc1	inactive
COC(=O)c1ccc(CSc2ccc3nnc(-c4ccc(OC)c(OC)c4)n3n2)o1	inactive
COc1ccc(S(=O)(=O)NCCSCc2ccco2)cc1Cl	inactive
Clc1ccc(CONc2ncnc3nonc23)c(Cl)c1	inactive
CCN1CCCC1Cn1cnc2c([nH]c3ccc(Cl)cc32)c1=O (stereo not given)	inactive
CCCCCCCCn1ccc(=N)cc1	inactive
O=C(On1c(-c2ccccc2)nc2ccccc2c1=O)c1ccco1	inactive
O=c1c2ccccc2nc(-c2ccoc2)n1CCc1ccccc1	inactive
CCC(O)CNc1nc(SC)nc2sc3c(c12)CCN(C)C3 (stereo not given)	inactive
CN1C(=O)C2(Nc3ccccc3-c3nc4ccccc4n32)c2ccccc21 (stereo not given)	inactive
O=C(N/N=C\c1cccc([N+](=O)[O-])c1O)C1COc2ccccc2O1 (stereo not given)	inactive
CCCCCN1C(=O)/C(=C/c2c(N3CCc4ccccc4C3)nc3ccccn3c2=O)SC1=S	inactive
Cn1cc(C(=O)N/N=C/C(Br)=C/c2ccccc2)ccc1=O	inactive
C/C(=N\NC(=O)c1c(Br)c(C)nn1C)c1ccc(NC(=O)c2ccoc2C)cc1	inactive
COc1cccc2cc(C(=O)Nc3ccccc3C)/c(=N/O)oc12	inactive
Clc1ccc(N/N=C/c2cccs2)nn1	inactive
CCN(CC)Cc1c(C(=O)N/N=C/c2cccs2)nnn1-c1nonc1N	inactive
Cc1ccnc(NC(=O)CCC(=O)N(CC(=O)NC2CCCCC2)C2CCCC2)c1	inactive
COC(=O)C1C(=O)C2=C(CC1C)Nc1ccccc1NC2c1ccc(C)s1 (stereo not given)	inactive
CC(C(=O)NC1CCCCC1)N1CCN(C)CC1 (stereo not given)	inactive
CN(C)c1nnnn1-c1ccc(Oc2ccccc2)cc1	inactive

SMILES	outcome
COC(=O)c1sccc1NC(=S)NCc1ccc(Cl)cc1	inactive
CC1CCN(C(=O)CSc2nnc(Cc3cc(=O)[nH]c(=O)[nH]3)n2-c2ccc(Cl)cc2)CC1	inactive
Cn1nnnc1SCC(=O)Nc1ccccc1-c1ccccc1	inactive
CCOc1cc(S(=O)(=O)N2CCN(CC)CC2)ccc1Cl	inactive
Cc1cc(C)n2nc(SCn3nnc4ccccc4c3=O)nc2n1	inactive
Cc1ccc2cc(CN(Cc3ccc(F)cc3)Cc3nnnn3C3CCCC3)c(=O)[nH]c2c1	inactive
COc1ccc(-n2ncc3c(NCc4ccccn4)ncnc32)cc1	inactive
CCCCCCNC1=NCCS1	inactive
CCCCCCCCC1=NCCc2c1[nH]c1ccccc21	inactive
CN(C)CCSc1nnc2[nH]c3ccccc3c2n1	inactive
CC1=C([N+](=O)[O-])C(c2cccc(Br)c2)C2=C(N1)c1ccccc1C2=O (stereo not given)	inactive
O=C(O)C1Cc2ccccc2CN1S(=O)(=O)c1ccc2ccccc2c1 (stereo not given)	inactive
CC(=O)c1c(C)[nH]c(C(=O)CSc2nnc(-c3ccc(Cl)cc3)n2CC2CCCO2)c1C (stereo not given)	inactive
O=C(CSc1nc2ncc(Cl)cc2[nH]1)NCC(=O)Nc1ccc(F)c(F)c1F	inactive
CC1(C)CC(N2CCN(c3ccccc3)CC2)=CC(=[N+]2CCCC2)C1	inactive
CCCCCCC(=O)N(O)C1CC(=O)N(Cc2ccccc2)C1=O (stereo not given)	inactive
Cc1ccc(OCC(O)Cn2c(N)nc3c2c(=O)n(C)c(=O)n3C)cc1 (stereo not given)	inactive
C=CCn1c(C)c(C(C)=O)c(N2CCCC2)nc1=S	inactive
CCOC(=O)C1=C(C(C)=O)C(c2cccnc2)C(C#N)=C(N)O1 (stereo not given)	inactive
COc1ccc(CN2CCSCC2)cc1C	inactive
Cc1ccc(NC(=O)CN(C)C(=O)Cn2ccsc2=N)cc1	inactive
CC(C)NC(=O)c1cc(-c2ccc(Br)cc2)on1	inactive

SMILES	outcome
Cc1ccccc1-c1ncc(CN2CCN(C3CCCC3)C(CCO)C2)cn1 (stereo not given)	inactive
Nc1nc2n(n1)C(c1ccco1)CC(c1ccc(Cl)c(Cl)c1)N2 (stereo not given)	inactive
CCN(CC)CCNC(=O)c1cccc(NC(=O)C(=O)c2cc(Br)ccc2NC(C)=O)c1	inactive
CC(=O)Nc1cc(-c2ccc(Cl)cc2)[nH]n1	inactive
COc1ccc(NS(=O)(=O)c2cccc(NC(=O)c3ccccn3)c2)cc1	inactive
O=C(NC(=C(Cl)Cl)S(=O)(=O)c1ccc(Cl)cc1)c1ccccc1	inactive
CCCCCCCCCCCCC/C=C/[C@@H](O)[C@@H](N)CO	inactive
COc1ccc(OC)c(S(=O)(=O)N2CCC(C(=O)NCCc3ccc(OC)c(OC)c3)CC2)c1	inactive
Cc1nnc(SCc2cnc(-c3ccc(C(C)C)cc3)s2)n1C	inactive
O=C(C[n+]1cc(-c2ccccc2)n2c1CCC2)c1cccs1	inactive
Cc1ccc(-n2c(Cc3noc4ccccc34)n[nH]c2=S)cc1	inactive
CCc1nnc(NS(=O)(=O)c2ccc(NC(=S)NC(=O)/C=C/c3ccc([N+](=O)[O-])cc3)cc2)s1	inactive
CCN(CC)CCCNC(=O)c1c(O)c2c([nH]c1=O)CCCC2	inactive
CCSc1nc(C)cc(C)c1S(=O)(=O)c1ccccc1C	inactive
Nc1cccc2c(=O)c3ccccc3[nH]c12	inactive
O=c1ccn(CCc2c[nH]c3ccccc23)c2c1CCCC2	inactive
Cc1[nH]c2ccccc2c1/C=C/c1nc2ccccc2c(=O)[nH]1	inactive
Cc1ccc2[nH]c(C(=O)O)c(NC(=O)CN3CCN(c4cccc(C)c4C)CC3)c2c1	inactive
CC1CCC[C@H](O)CCCCCc2cc(O)cc(O)c2C(=O)O1 (stereo not given in full)	inactive
O=C(O)c1ccc(S(=O)(=O)NC2CC2)cc1	inactive
c1cc2c(cc1C1CCCCC1)c1c3n2CCN=C3CCC1	inactive
CC1(C)CC(=O)C(C=NCC2CCN(C(=O)Cc3ccccc3)CC2)=C(O)C1	inactive

SMILES	outcome
O=C(CSc1ncc(-c2ccc(F)cc2)[nH]1)NCc1ccco1	inactive
CC(C)(C)c1nc(SCC(=O)NCc2ccco2)c2ccccc2n1	inactive
COc1ccccc1Nc1nc(NCc2ccco2)c2ccccc2n1	inactive
O=C(CSc1nc2c(c(=O)n1-c1ccc(F)cc1)SCC2)NCc1ccco1	inactive
c1ccc(CN2CCN(c3nc(NCc4ccco4)c4ccccc4n3)CC2)cc1	inactive
CC1CCCN(C(=O)Cn2c(=O)oc3cc(S(=O)(=O)N4CCCCC4)ccc32)C1 (stereo not given)	inactive
COc1ccc(CSCCN)cc1Cl	inactive
CCCOc1ccc(C2=CSC3=NCCN23)cc1Cl	inactive
c1ccn(-c2ccc(-c3ccn[nH]3)cc2)c1	inactive
O=C(NCc1ccco1)c1ccc2c(c1)N(Cc1ccccc1)CCS2	inactive
O=C1N/C(=C/c2ccc(N3CCOCC3)cc2)C(=O)N1Cc1ccc(F)cc1	inactive
CCOC(=O)c1c(CSC(=N)N)n(C)c2cc(Br)c(OC(C)=O)cc12	inactive
CCOC(=O)Cc1[nH]nc2c1C(c1ccoc1)C(C#N)=C(N)O2 (stereo not given)	inactive
NC1=NC[C@H](Cc2ccc(O)cc2)N1CCc1cccc2ccccc12	inactive
COc1ccc(C(=O)Oc2cc(C(=S)N3CCOCC3)ccc2OC)cc1	inactive
COc1cc2c(cc1OC)CN(C(=O)CCCN1C(=O)c3ccccc3C1=O)CC2	inactive
Cc1cc(C)c[n+](CC(=O)c2ccc(NC(=O)c3ccccc3)cc2)c1	inactive
CC(C)(C)n1nc2c(c1NC(=O)c1ccccc1)CS(=O)(=O)C2	inactive
Cc1ccc(C)c(OCC(=O)Nc2cccc(C(=O)O)c2)c1C	inactive
Cc1c(-c2ccccc2)[n+](=O)c2c(n1[O-])CCCC2	inactive
Cn1c(CCN2CCN(c3ccccn3)CC2)nc2cc(NC(=O)COc3ccccc3)ccc21	inactive
O=c1c2ccccc2nc2n1CCc1c-2[nH]c2ccccc12	inactive
